Consider 16 sequences from paper PMC8384837, “Expanding the binding specificity for RNA recognition by a PUF domain”.

Changes are numbered by the printed parent chain.

Common to all, as to experiment: yeast three-hybrid, YBZ-1, SC-Leu-His + 0.5 mM 3-AT, 4 days
What all share (settings): tags: N-Gal4 AD-HA kept; label: inside an RPR1-promoter hybrid RNA with tandem MS2 sites; ssRNA

For experiment [1], the target named is PUM1 PUF domain R5-RFF (Homo sapiens, UniProt Q14671 828-1176, C1007R;R1008F;Q1011F). The procedure, abridged: (§1)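 Repeat regions from input (SC-Leu) and selection (SC-Leu-His + 0.5 mM 3-AT) plates were PCR-amplified and Illumina-sequenced after four days of growth. The cells were strain YBZ-1 with a LexA–MS2 coat fusion and a HIS3 reporter, co-expressing Pumilio-1 PUF domain libraries and matching RNA elements from a centromeric plasmid. The interaction score is the log change in variant frequency from input to selection, taken in log2 with a pseudocount of 1 for absent variants.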

For experiment [2], the target named is PUM1 PUF domain R5-RRQ (Homo sapiens, UniProt Q14671 828-1176, C1007R). The method in brief:
as §1

The target of experiment [3] is PUM1 PUF domain R5-LSR (Homo sapiens, UniProt Q14671 828-1176, C1007L;R1008S;Q1011R). The procedure, abridged:
as §1

The target in experiment [4] is PUM1 PUF domain R8-KRI (Homo sapiens, UniProt Q14671 828-1176, N1122K;Y1123R;Q1126I). The procedure, abridged: as §1
Experiment [5] has as its target PUM1 PUF domain R8-RHC (Homo sapiens, UniProt Q14671 828-1176, N1122R;Y1123H;Q1126C). The procedure, abridged: as §1
The target of experiment [6] is PUM1 PUF domain R5-QLV (Homo sapiens, UniProt Q14671 828-1176, C1007Q;R1008L;Q1011V). The procedure, abridged: as §1
Experiment [7] concerns the target PUM1 PUF domain R7-RFW (Homo sapiens, UniProt Q14671 828-1176, S1079R;N1080F;E1083W). The procedure, abridged: as §1
The target in experiment [8] is PUM1 PUF domain R7-RGR (Homo sapiens, UniProt Q14671 828-1176, S1079R;N1080G;E1083R). The method in brief:
as §1

In experiment [9] the target is PUM1 PUF domain R4-WGK (Homo sapiens, UniProt Q14671 828-1176, N971W;H972G;Q975K). The method in brief:
as §1

Experiment [10] addresses PUM1 PUF domain R4-SRA (Homo sapiens, UniProt Q14671 828-1176, N971S;H972R;Q975A). The method in brief:
as §1

Experiment [11] deals with PUM1 PUF domain R2-LWG (Homo sapiens, UniProt Q14671 828-1176, N899L;Y900W;Q903G). The method in brief:
as §1

The target of experiment [12] is PUM1 PUF domain R3-VYG (Homo sapiens, UniProt Q14671 828-1176, C935V;R936Y;Q939G). The method in brief:
as §1

The target in experiment [13] is T1, PUM1 PUF domain R6-TWR (Homo sapiens, UniProt Q14671 828-1176, N1043T;Y1044W;Q1047R).
T1 sequence: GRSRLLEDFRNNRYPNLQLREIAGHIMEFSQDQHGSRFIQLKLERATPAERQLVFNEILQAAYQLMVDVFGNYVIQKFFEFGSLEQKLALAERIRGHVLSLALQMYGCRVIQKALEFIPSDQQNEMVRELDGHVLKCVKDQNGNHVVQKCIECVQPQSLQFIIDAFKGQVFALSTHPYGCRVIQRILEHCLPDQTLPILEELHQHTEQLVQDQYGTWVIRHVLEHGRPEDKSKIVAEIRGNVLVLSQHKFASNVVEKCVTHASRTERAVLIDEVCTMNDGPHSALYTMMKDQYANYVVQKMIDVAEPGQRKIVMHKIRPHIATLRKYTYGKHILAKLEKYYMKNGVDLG
The method in brief: as §1

In experiment [14] the target is PUM1 PUF domain R3-MRR (Homo sapiens, UniProt Q14671 828-1176, C935M;Q939R). The method in brief:
as §1

Experiment [15] addresses T2, PUM1 PUF domain R6-RFG (Homo sapiens, UniProt Q14671 828-1176, N1043R;Y1044F;Q1047G).
T2 sequence: T1 sequence with T216R, W217F, R220G
The method in brief: as §1

The target in experiment [16] is T3, PUM1 PUF domain R6-YHR (Homo sapiens, UniProt Q14671 828-1176, N1043Y;Y1044H;Q1047R).
T3 sequence: T1 sequence with T216Y, W217H
The procedure, abridged: as §1

In experiment [17] the target is T4, PUM1 PUF domain R6-KWA (Homo sapiens, UniProt Q14671 828-1176, N1043K;Y1044W;Q1047A).
T4 sequence: T1 sequence with T216K, R220A
The procedure, abridged: as §1

Experiment [18] concerns the target T5, PUM1 PUF domain R6-SHK (Homo sapiens, UniProt Q14671 828-1176, N1043S;Y1044H;Q1047K).
T5 sequence: T1 sequence with T216S, W217H, R220K
The procedure, abridged: as §1

Experiment [19] deals with T6, PUM1 PUF domain R6-LHS (Homo sapiens, UniProt Q14671 828-1176, N1043L;Y1044H;Q1047S).
T6 sequence: T1 sequence with T216L, W217H, R220S
The method in brief: as §1

Experiment [20] concerns the target PUM1 PUF domain R2-DWI (Homo sapiens, UniProt Q14671 828-1176, N899D;Y900W;Q903I). The procedure, abridged:
as §1

Take “GGCUAGAACUAGUGGAUCCCCCGGCGCCCGGCGGCUCGAGCCCGGGUAAGUGUCAAUAGUCUGCAUGCCGCCGGGCGCCAUGCCUGCAGGUCGACUCUAGAAAACAUG”: the binding signal in experiment [1] is 2.99 log2 enrichment (interaction score); in [2], 4.75 log2 enrichment (interaction score); in experiment [3], 2.6 log2 enrichment (interaction score).

Regarding “GGCUAGAACUAGUGGAUCCCCCGGCGCCCGGCGGCUCGAGCCCGGGUAAGCGUAAAUAGUCUGCAUGCCGCCGGGCGCCAUGCCUGCAGGUCGACUCUAGAAAACAUG”, the binding signal in [4] is 2.91 log2 enrichment (interaction score); in experiment [5], 4.55 log2 enrichment (interaction score).

Take “GGCUAGAACUAGUGGAUCCCCCGGCGCCCGGCGGCUCGAGCCCGGGUAAGUGUGAAUAGUCUGCAUGCCGCCGGGCGCCAUGCCUGCAGGUCGACUCUAGAAAACAUG”: the binding signal is 2.52 log2 enrichment (interaction score) in experiment [6] and 1.79 log2 enrichment (interaction score) in experiment [2].

Consider “GGCUAGAACUAGUGGAUCCCCCGGCGCCCGGCGGCUCGAGCCCGGGUAAGUCUAAAUAGUCUGCAUGCCGCCGGGCGCCAUGCCUGCAGGUCGACUCUAGAAAACAUG”, for which the binding signal in experiment [7] was 5.36 log2 enrichment (interaction score); in experiment [8], 5.01 log2 enrichment (interaction score).

“GGCUAGAACUAGUGGAUCCCCCGGCGCCCGGCGGCUCGAGCCCGGGUAAGUGUACAUAGUCUGCAUGCCGCCGGGCGCCAUGCCUGCAGGUCGACUCUAGAAAACAUG”: the binding signal in [9] is 3.57 log2 enrichment (interaction score); in [10], 1.76 log2 enrichment (interaction score).

Turning to “GGCUAGAACUAGUGGAUCCCCCGGCGCCCGGCGGCUCGAGCCCGGGUAAGUUUAAAUAGUCUGCAUGCCGCCGGGCGCCAUGCCUGCAGGUCGACUCUAGAAAACAUG”, the binding signal in [8] was 6.1 log2 enrichment (interaction score).

In the case of “GGCUAGAACUAGUGGAUCCCCCGGCGCCCGGCGGCUCGAGCCCGGGUAAGUGUAAAUAGUCUGCAUGCCGCCGGGCGCCAUGCCUGCAGGUCGACUCUAGAAAACAUG”, the binding signal in experiment [1] was 1.95 log2 enrichment (interaction score); in experiment [9] it was 1.16 log2 enrichment (interaction score); in experiment [11], 1.91 log2 enrichment (interaction score); in experiment [12] it was 3.51 log2 enrichment (interaction score); in experiment [2], 3.35 log2 enrichment (interaction score); in experiment [13] it was 7.84 log2 enrichment (interaction score). Further, the binding signal in experiment [14] is 0.71 log2 enrichment (interaction score); in experiment [15], 3.56 log2 enrichment (interaction score); in experiment [16] it was 4.05 log2 enrichment (interaction score); in experiment [10] it was 4.71 log2 enrichment (interaction score); in experiment [17], 2 log2 enrichment (interaction score); in [18] it was 3.34 log2 enrichment (interaction score). Also, the binding signal in [19] was 2.24 log2 enrichment (interaction score); in experiment [5] it was 3.41 log2 enrichment (interaction score); in experiment [3] it was 0.51 log2 enrichment (interaction score).

“GGCUAGAACUAGUGGAUCCCCCGGCGCCCGGCGGCUCGAGCCCGGGUAAGUGUAACUAGUCUGCAUGCCGCCGGGCGCCAUGCCUGCAGGUCGACUCUAGAAAACAUG”: the binding signal in experiment [14] was 0.49 log2 enrichment (interaction score).

As to “GGCUAGAACUAGUGGAUCCCCCGGCGCCCGGCGGCUCGAGCCCGGGUAAGUAUAAAUAGUCUGCAUGCCGCCGGGCGCCAUGCCUGCAGGUCGACUCUAGAAAACAUG”, the binding signal in experiment [7] is 2.69 log2 enrichment (interaction score).

For “GGCUAGAACUAGUGGAUCCCCCGGCGCCCGGCGGCUCGAGCCCGGGUAAGUGUAAUUAGUCUGCAUGCCGCCGGGCGCCAUGCCUGCAGGUCGACUCUAGAAAACAUG”, the binding signal in experiment [12] was 2.46 log2 enrichment (interaction score); in [14], 3.08 log2 enrichment (interaction score).

“GGCUAGAACUAGUGGAUCCCCCGGCGCCCGGCGGCUCGAGCCCGGGUAAGUGUAAAGAGUCUGCAUGCCGCCGGGCGCCAUGCCUGCAGGUCGACUCUAGAAAACAUG”: in [11], the binding signal was 3.16 log2 enrichment (interaction score).

As to “GGCUAGAACUAGUGGAUCCCCCGGCGCCCGGCGGCUCGAGCCCGGGUAAGUGUAAAAAGUCUGCAUGCCGCCGGGCGCCAUGCCUGCAGGUCGACUCUAGAAAACAUG”, the binding signal was 8 log2 enrichment (interaction score) in experiment [11] and 6.3 log2 enrichment (interaction score) in experiment [20].

With “GGCUAGAACUAGUGGAUCCCCCGGCGCCCGGCGGCUCGAGCCCGGGUAAGUGUAAGUAGUCUGCAUGCCGCCGGGCGCCAUGCCUGCAGGUCGACUCUAGAAAACAUG”, the binding signal in experiment [12] was 1.12 log2 enrichment (interaction score); in experiment [14], 4.82 log2 enrichment (interaction score).

With “GGCUAGAACUAGUGGAUCCCCCGGCGCCCGGCGGCUCGAGCCCGGGUAAGUGCAAAUAGUCUGCAUGCCGCCGGGCGCCAUGCCUGCAGGUCGACUCUAGAAAACAUG”, the binding signal in [13] is 5.67 log2 enrichment (interaction score); in experiment [17] it was 4.16 log2 enrichment (interaction score).

Take “GGCUAGAACUAGUGGAUCCCCCGGCGCCCGGCGGCUCGAGCCCGGGUAAGUGAAAAUAGUCUGCAUGCCGCCGGGCGCCAUGCCUGCAGGUCGACUCUAGAAAACAUG”: the binding signal in [17] was 2.73 log2 enrichment (interaction score).

As to “GGCUAGAACUAGUGGAUCCCCCGGCGCCCGGCGGCUCGAGCCCGGGUAAGUGUAUAUAGUCUGCAUGCCGCCGGGCGCCAUGCCUGCAGGUCGACUCUAGAAAACAUG”, the binding signal in experiment [9] is 3.03 log2 enrichment (interaction score); in [10] it was 1.92 log2 enrichment (interaction score).
